This is part of a sample that, as a whole, favours compounds with a hit. Of some 83,000 tested, about 20% had one in any assay.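 Percent growth is the endpoint: 0 to 100 indicates growth inhibition (40 means 60% inhibition), 0 means no net growth, and negative values indicate cell death.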 A number with no mark means an inactive call. The source made the active and inactive calls. Rule for the calls: active = growth percent below 10; inactive = the rest.
test system: MALME-3M melanoma; assay: NCI-60 one-dose screen, 48 h (100 = growth as untreated, 0 = no growth, -100 = all killed); details: 10 µM unless noted

SMILES	growth
CCCCNC(=O)Oc1ccc(/C(=C(/C)Cc2ccc(OC)cc2)c2ccc(OCCN(CC)CC)cc2)cc1	88.1%
Cc1nc2sc(C(=O)Nc3cccc(Br)c3)c(N)c2cc1C(O)c1ccccc1 (stereo not given)	55%
CCn1cc(C(=O)O)c(=O)c2cc(F)c(N3CCN(CC(=O)Nc4ccc(S(=O)(=O)Nc5nccc(C)n5)cc4)C(C)C3)c(F)c21 (stereo not given)	111%
C#CCOc1ccc2ncnc(Nc3ccc(NC(=O)C=C)cc3)c2c1	-74.4% (active)
Nc1ncnc2c1C(c1ccc(Br)cc1)c1sc3c(F)cccc3c1O2 (stereo not given)	127%
N#Cc1nc(-c2ccc(Cl)cc2)oc1S(=O)(=O)N1CCN(c2ccc(F)cc2)CC1	92.6%
CCn1c(SCC(=O)N/N=C(\C)c2ccc(Cl)cc2)nc2c1c(=O)n(C)c(=O)n2C	100%
Cc1ccc(C2=Nc3c(N)ncnc3NC(c3cccc(Nc4ccnc5cc(C(F)(F)F)ccc45)c3)C2)cc1 (stereo not given)	35.3%
CCCCCCCCCCCCCCCCCCOc1ccccc1CC(=O)OCC[N+](C)(C)C	26.9%
CC(C)C1=NOC(=O)C1=Cc1cn(-c2ccccc2)nc1-c1ccc(F)cc1	90.8%
O=C(NNC(=O)c1ccc(NC(=O)c2ccccn2)cc1)Nc1ccc([N+](=O)[O-])cc1	98%
CSc1nc2ccccc2cc1/C=C1/C=C(c2ccccc2)NC1=O	86.9%
CC(C)c1ccc(-n2c(=S)[nH]c3sc4cc(O)ccc4c3c2=O)cc1	87.1%
C=C1C(=O)O[C@H]2[C@H]1CC/C(COC(=O)c1cc3ccccc3s1)=C\CC[C@@]1(C)O[C@@H]21	-67.2% (active)
COc1ccc(OC)c(/C=N/Nc2ncnc3c2c(C)nn3C)c1	119%
NC(=O)c1ccc(-c2c3ccccc3cc3c2ccc2ccccc23)cc1	54.7%
NNc1nc(-c2cccnc2)nc2c1sc(=S)n2-c1ccccc1	100%
CN(C)CC(C)(C)C(=O)/C=C/c1ccccc1	-69.5% [25 µM] (active)
Cc1ccc(Nc2cc(N)nc(N)n2)cc1Cl	97.7%
COc1ccc(CNc2c3ccccc3nc3ccccc23)cc1	40%

SMILES	growth
CN(c1cc2ncc(=O)[nH]c2cc1NC(N)=NCc1ccc(Cl)cc1)C1CCCCC1	29.9%
Cc1cccc(CNc2c3ccccc3nc3ccccc23)c1	14.1%
Fc1cc2c(cc1Cl)N(c1ncnc3ccc(-c4ccc5n[nH]nc5c4)cc13)CC2	88.8%
CC(C)c1ccc(Cc2cnc(NC(=O)c3cc(Br)cs3)s2)cc1	31.1%
O=C1Nc2ccc(C(=O)O)cc2/C1=N/c1nnc(Sc2ccccc2)s1	113%
O=C(Nc1nc2ccc(C(=O)N3CCN(/C=C/c4ccccc4)CC3)cc2s1)c1ccc(NCCc2ccccc2)c([N+](=O)[O-])c1	-0.217% (active)
O=C(c1ccncc1)N1N=C(c2ccc(Cl)cc2)C[C@H]1c1cn(-c2ccccc2)nc1-c1ccccc1	108%
CCc1ccc(CCCC(=O)O)cc1	107%
CSc1nc2ccccc2cc1/C=[N+](\[O-])c1ccccc1	46.1%
NC(=O)CSc1oc(-c2ccccc2)nc1S(=O)(=O)c1ccc(Br)cc1	59.4%
N#CC1=C(N)Oc2c(c(=O)[nH]c3ccc(Cl)cc23)C12C(=O)c1ccccc1C2=O	95%
CC/C(=C(/c1ccc(Cl)cc1)c1ccc(OCCN2CCCCC2)cc1)c1ccc(OC)cc1	75.4%
NC(Cc1ccc(O)c([N+](=O)[O-])c1)C(=O)O (stereo not given)	109%
Nc1c(C(=O)Nc2ccncc2)sc2nc3c(cc12)C(O)CCC3 (stereo not given)	118%
COc1ccc(NC2=C(I)C(=O)c3ncccc3C2=O)cc1	-98.2% (active)
CCOc1ccc(NC(=O)CSc2oc(-c3ccccc3)nc2S(=O)(=O)c2ccc(C)cc2)cc1	81%
O=S(=O)(Nc1cc(F)cc(Cl)c1)c1ccc(-c2cnc(C3CC3)o2)cc1	52.1%
CC1(C)COB(OCC(C)(C)COB2OCC(C)(C)CO2)OC1	93.8%
O=C(Nc1ccccc1O)c1ccc(CNC(=O)c2sccc2Nc2ccnc(C(F)(F)F)c2)cc1	-2.09% (active)
CCC(C)N(CCNc1cc(OC)cc2cccnc12)CC(C)C (stereo not given)	119%

test system: MDA-MB-231 breast; assay: as above; details: 10 µM unless noted

SMILES	growth
CCCCNC(=O)Oc1ccc(/C(=C(/C)Cc2ccc(OC)cc2)c2ccc(OCCN(CC)CC)cc2)cc1	88.8%
Cc1nc2sc(C(=O)Nc3cccc(Br)c3)c(N)c2cc1C(O)c1ccccc1 (stereo not given)	24.2%
CCn1cc(C(=O)O)c(=O)c2cc(F)c(N3CCN(CC(=O)Nc4ccc(S(=O)(=O)Nc5nccc(C)n5)cc4)C(C)C3)c(F)c21 (stereo not given)	100%
C#CCOc1ccc2ncnc(Nc3ccc(NC(=O)C=C)cc3)c2c1	-71.7% (active)
Nc1ncnc2c1C(c1ccc(Br)cc1)c1sc3c(F)cccc3c1O2 (stereo not given)	79.7%
N#Cc1nc(-c2ccc(Cl)cc2)oc1S(=O)(=O)N1CCN(c2ccc(F)cc2)CC1	103%
CCn1c(SCC(=O)N/N=C(\C)c2ccc(Cl)cc2)nc2c1c(=O)n(C)c(=O)n2C	104%
Cc1ccc(C2=Nc3c(N)ncnc3NC(c3cccc(Nc4ccnc5cc(C(F)(F)F)ccc45)c3)C2)cc1 (stereo not given)	29.6%
CCCCCCCCCCCCCCCCCCOc1ccccc1CC(=O)OCC[N+](C)(C)C	-2.29% (active)
CC(C)C1=NOC(=O)C1=Cc1cn(-c2ccccc2)nc1-c1ccc(F)cc1	98.1%
O=C(NNC(=O)c1ccc(NC(=O)c2ccccn2)cc1)Nc1ccc([N+](=O)[O-])cc1	103%
CSc1nc2ccccc2cc1/C=C1/C=C(c2ccccc2)NC1=O	86.6%
CC(C)c1ccc(-n2c(=S)[nH]c3sc4cc(O)ccc4c3c2=O)cc1	95.4%
C=C1C(=O)O[C@H]2[C@H]1CC/C(COC(=O)c1cc3ccccc3s1)=C\CC[C@@]1(C)O[C@@H]21	-66.1% (active)
COc1ccc(OC)c(/C=N/Nc2ncnc3c2c(C)nn3C)c1	81%
NC(=O)c1ccc(-c2c3ccccc3cc3c2ccc2ccccc23)cc1	42.2%
NNc1nc(-c2cccnc2)nc2c1sc(=S)n2-c1ccccc1	105%
CN(C)CC(C)(C)C(=O)/C=C/c1ccccc1	-10.9% [25 µM] (active)
Cc1ccc(Nc2cc(N)nc(N)n2)cc1Cl	102%
COc1ccc(CNc2c3ccccc3nc3ccccc23)cc1	47.4%

SMILES	growth
CN(c1cc2ncc(=O)[nH]c2cc1NC(N)=NCc1ccc(Cl)cc1)C1CCCCC1	19.9%
Cc1cccc(CNc2c3ccccc3nc3ccccc23)c1	38.7%
Fc1cc2c(cc1Cl)N(c1ncnc3ccc(-c4ccc5n[nH]nc5c4)cc13)CC2	72.8%
CC(C)c1ccc(Cc2cnc(NC(=O)c3cc(Br)cs3)s2)cc1	55.8%
O=C1Nc2ccc(C(=O)O)cc2/C1=N/c1nnc(Sc2ccccc2)s1	106%
O=C(Nc1nc2ccc(C(=O)N3CCN(/C=C/c4ccccc4)CC3)cc2s1)c1ccc(NCCc2ccccc2)c([N+](=O)[O-])c1	66%
O=C(c1ccncc1)N1N=C(c2ccc(Cl)cc2)C[C@H]1c1cn(-c2ccccc2)nc1-c1ccccc1	69.6%
CCc1ccc(CCCC(=O)O)cc1	100%
CSc1nc2ccccc2cc1/C=[N+](\[O-])c1ccccc1	46.5%
NC(=O)CSc1oc(-c2ccccc2)nc1S(=O)(=O)c1ccc(Br)cc1	52.7%
N#CC1=C(N)Oc2c(c(=O)[nH]c3ccc(Cl)cc23)C12C(=O)c1ccccc1C2=O	90.3%
CC/C(=C(/c1ccc(Cl)cc1)c1ccc(OCCN2CCCCC2)cc1)c1ccc(OC)cc1	73.3%
NC(Cc1ccc(O)c([N+](=O)[O-])c1)C(=O)O (stereo not given)	113%
Nc1c(C(=O)Nc2ccncc2)sc2nc3c(cc12)C(O)CCC3 (stereo not given)	96.8%
COc1ccc(NC2=C(I)C(=O)c3ncccc3C2=O)cc1	-11.8% (active)
CCOc1ccc(NC(=O)CSc2oc(-c3ccccc3)nc2S(=O)(=O)c2ccc(C)cc2)cc1	32.2%
O=S(=O)(Nc1cc(F)cc(Cl)c1)c1ccc(-c2cnc(C3CC3)o2)cc1	42.7%
CC1(C)COB(OCC(C)(C)COB2OCC(C)(C)CO2)OC1	112%
O=C(Nc1ccccc1O)c1ccc(CNC(=O)c2sccc2Nc2ccnc(C(F)(F)F)c2)cc1	53%
CCC(C)N(CCNc1cc(OC)cc2cccnc12)CC(C)C (stereo not given)	87.8%

— PubChem BioAssay (NCI)
